# Many of the other results were omitted from the sample, so hits are more common in it than they were.
# KDM5B inhibitor: KDM5B demethylase inhibition | KDM5B demethylase, FDH-coupled NADH fluorescence (FDH is formaldehyde dehydrogenase) | Potency, µM (top dose mostly 57.7 µM), most hits filed as inhibitors | 220,000 tested, 2.6% active | AID 1347165; active means well fitted inhibition curve with a large enough effect; further: 0% is about no effect; nearly all actives have a fitted effect of over 70% in size
# Target sequence (Q9UGL1 whole entry, looked up): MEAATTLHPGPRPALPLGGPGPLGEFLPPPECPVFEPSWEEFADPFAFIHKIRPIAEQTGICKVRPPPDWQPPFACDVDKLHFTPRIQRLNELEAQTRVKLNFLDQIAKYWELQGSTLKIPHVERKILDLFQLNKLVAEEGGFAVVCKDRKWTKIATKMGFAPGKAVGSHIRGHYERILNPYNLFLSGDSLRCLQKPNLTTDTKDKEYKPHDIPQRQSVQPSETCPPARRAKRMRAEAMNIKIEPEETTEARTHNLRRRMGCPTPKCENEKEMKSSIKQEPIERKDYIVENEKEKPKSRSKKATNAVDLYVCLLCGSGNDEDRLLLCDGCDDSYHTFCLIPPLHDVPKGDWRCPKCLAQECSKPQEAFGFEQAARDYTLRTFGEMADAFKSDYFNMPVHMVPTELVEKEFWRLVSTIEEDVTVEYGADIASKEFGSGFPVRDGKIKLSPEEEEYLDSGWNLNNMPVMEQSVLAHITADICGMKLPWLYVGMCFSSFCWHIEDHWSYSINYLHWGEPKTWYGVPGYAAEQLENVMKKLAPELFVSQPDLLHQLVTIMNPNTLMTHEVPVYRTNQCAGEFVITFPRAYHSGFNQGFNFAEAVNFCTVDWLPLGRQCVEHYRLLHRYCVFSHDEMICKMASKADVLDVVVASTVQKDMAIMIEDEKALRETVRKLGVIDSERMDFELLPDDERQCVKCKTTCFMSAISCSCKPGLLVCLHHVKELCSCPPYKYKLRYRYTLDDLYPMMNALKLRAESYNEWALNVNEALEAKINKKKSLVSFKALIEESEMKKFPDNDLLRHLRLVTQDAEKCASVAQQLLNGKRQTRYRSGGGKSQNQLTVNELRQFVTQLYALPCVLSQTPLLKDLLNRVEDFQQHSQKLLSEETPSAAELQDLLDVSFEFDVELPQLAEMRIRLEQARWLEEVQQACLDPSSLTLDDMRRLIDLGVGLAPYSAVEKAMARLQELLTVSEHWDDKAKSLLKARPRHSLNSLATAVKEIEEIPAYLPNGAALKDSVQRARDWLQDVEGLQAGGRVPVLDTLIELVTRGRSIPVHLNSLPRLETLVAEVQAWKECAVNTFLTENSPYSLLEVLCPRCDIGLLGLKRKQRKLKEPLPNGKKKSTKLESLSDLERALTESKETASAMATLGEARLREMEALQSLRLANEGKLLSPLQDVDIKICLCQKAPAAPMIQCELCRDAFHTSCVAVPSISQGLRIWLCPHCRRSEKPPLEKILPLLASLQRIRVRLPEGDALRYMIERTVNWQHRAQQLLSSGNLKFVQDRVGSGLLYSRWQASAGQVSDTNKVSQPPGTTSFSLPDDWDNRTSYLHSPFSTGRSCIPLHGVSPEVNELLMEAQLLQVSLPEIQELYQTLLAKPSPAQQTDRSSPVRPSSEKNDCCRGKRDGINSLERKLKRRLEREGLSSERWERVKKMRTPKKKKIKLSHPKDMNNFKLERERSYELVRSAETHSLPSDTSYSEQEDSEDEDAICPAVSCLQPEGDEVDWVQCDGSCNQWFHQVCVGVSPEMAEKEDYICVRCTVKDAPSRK
#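 Coupled FDH/NAD⁺ fluorescence readout. KDM5BΔAP 200 nM final; compound titration, 10 min RT preincubation; substrate mix 12.5 µM H3K4me3, 25 µM 2-OG, 50 µM Fe(II), 100 µM ascorbate, 0.25 mM NAD⁺, 0.25 U/mL FDH; ΔRFU over 30 min.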
# * = called active by the depositor; i = inactive; ! = not confirmed by another sample. Potency means the concentration at half of the fitted maximal effect.
SMILES,KDM5B inhibitor
CCC1(CC)NC(=O)N(Cc2coc(-c3ccc(Cl)cc3)n2)C1=O,i
Cc1cc(OCc2n[nH]c(=S)n2C)cc(C)c1Cl,i
COc1ccc(-c2ccnc3nc(CCc4ccccc4)nn23)cc1OC,22µM*
COC1CCC12CCN(C(=O)Cc1cccc(F)c1)CC2 (stereo not given),i
COc1cccc(-c2nc(CSc3ccc4c(c3)OCCCO4)cs2)c1OC,i
O=C(O)C(c1c[nH]c2ccc(Cl)cc12)N1CCN(c2ncc(Br)cn2)CC1 (stereo not given),i
COc1cccc(F)c1-c1ncc2c(n1)OCCN(CC1CC1)C2=O,28µM*
O=C1NCC2(CCN(C(=O)c3ccc4c(c3)OCO4)CC2)Oc2ccccc21,i
CC(Cn1cccn1)Nc1ccc(-c2nc(-c3ccccc3F)no2)cn1 (stereo not given),28µM*
N#CC1CCN(C(=O)C2CN(c3cccc(Cl)c3)C(=O)N2)CC1 (stereo not given),i
O=C(Nc1cccnc1)c1nc2c(o1)CCN(Cc1ccc(F)c(F)c1)CC2,i
Cc1ccc(C(=O)N2CCCC3(C2)NC(=O)N(Cc2ccccc2)C3=O)cc1 (stereo not given),i
CNC(=O)c1cc(-c2cccc(OC)c2OC)cc2c1OCCN2Cc1cccnc1,32µM*
COc1cccc(-c2ncc(CNC(=O)C3NCCc4[nH]cnc43)s2)c1 (stereo not given),20µM*
COc1ccc(C)cc1NC(=O)C1CCN(c2cnc3nc(C)c(C)nc3c2)CC1,i
COc1cc(NC(=O)Cc2sc(C)nc2-c2cccs2)cc(OC)c1OC,i
O=[S+]([O-])(c1cccc(C(F)(F)F)c1)N1CCC2(CCN(Cc3cccs3)c3ccccc3O2)CC1,11µM*
CC1=C(c2ccc(C)c(C)c2)S(=O)(=O)NC1=NCC(=O)NCc1ccccc1C,i
Cc1ccccc1CC(CC(=O)O)C(=O)O (stereo not given),i
O=C(/C=C/c1cccc(O)c1)c1cccs1,i
O=C(OCc1cccc(Br)c1)c1cccc(O)c1,i
O=C(c1cccc(Cl)c1)N1CCCC(n2cc(-c3nc(-c4ccccc4)no3)nn2)C1 (stereo not given),i
CC(C)CNC(=O)C1CCc2ncc(-c3ccsc3)n2C1 (stereo not given),i
CC(NC(=O)C1CCCCC1)c1cccc(Br)c1 (stereo not given),i
Cc1ccc(S(=O)(=O)NC[C@H]2O[C@@H](CC(=O)N3CCN(c4ccccn4)CC3)[C@H](O)[C@@H]2O)cc1,28µM*
SMILES,KDM5B inhibitor
COCCNC(=O)c1c(C)noc1-c1cc(OC)c(OC)c(OC)c1,28µM*
CC(Sc1nc(NC2CC2)c2ccccc2n1)C(=O)N1CCCC1 (stereo not given),i
FC(F)(F)c1ccc2c(c1)nc1n2[C@@H](CNC2CCC2)COC1,i
O=C(COC(=O)CCc1nc2ccccc2s1)Nc1ccccc1C(=O)c1ccccc1,i
COc1cccc(-n2nnnc2N2CCN(C(=O)Nc3ccc(C)c(F)c3)CC2)c1,i
COc1ccc(S(=O)(=O)Nc2ccc(Nc3cc(N4CCCCC4)nc(C)n3)cc2)cc1,i
Cc1oc(-c2ccccc2)nc1CC(=O)NCC1(N(C)C)CCCCCC1,i
CCCCCCCCCOc1ccc(C(=O)O)cc1,i
CCc1ccc([S+](=O)([O-])c2nnn3c2nc(NCCCOC)c2ccccc23)cc1,89µM*
O=C(c1ccc(F)cc1)N1CCC2(CC1)CC(N(Cc1ccc(F)cc1)C1CC1)CCO2 (stereo not given),i
COc1ccc(CN2Cc3cc(NC(=O)c4ccc(F)cc4F)ccc3OC(C)C2=O)c(OC)c1 (stereo not given),i
O=C(NC1CCCCC1)C1CCCc2ccccc21 (stereo not given),i
COc1cc(C(=O)NCc2coc(-c3cccs3)n2)cc(OC)c1C,i
CCCCCCn1nc(C(=O)Nc2ccc(OC)c(OC)c2)c2ccccc2c1=O,i
CC(Sc1nc(C2CC2)nc2ccccc12)C(=O)NC(=O)NC(C)(C)C (stereo not given),i
COc1cccc(Oc2c(C)oc3cc(OC)ccc3c2=O)c1,i
CN(C)CCNC(=O)C1(C)CN(Cc2ccccc2)Cc2ccc(N3CCOCC3)nc21 (stereo not given),35µM*
OCC1(CCCc2ccccc2)CCN(Cc2cccc(-n3cccn3)c2)CC1,i
CCOc1ccc(CN(CC)Cc2cc(=O)oc3ccc(OC)cc23)cc1,i
COc1ccc(-c2ccnc(-c3nnc(C)n3CCN(C)C)c2)cc1OC,28µM*
COc1ccccc1/C=C/C=C(/C#N)C(=O)Nc1ccccc1C(=O)O,i
COC(=O)c1cc2oc(C)cc2n1Cc1ccccc1C,i
Cc1ccc(S(=O)(=O)CCC(=O)OCC(=O)NC(C)C(C)C)cc1 (stereo not given),i
O=C1c2cnc(-c3cc4ccccc4o3)nc2OCCN1Cc1ccccc1,i
COCCCNc1nc2c([S+](=O)([O-])c3ccc(Br)cc3)nnn2c2ccccc12,i
SMILES,KDM5B inhibitor
O=C(c1cc(C2CC2)nc2onc(C3CCNCC3)c12)N1CCCCC1,i
NS(=O)(=O)c1ccc(C(=O)N[C@H](c2cccs2)C2CC(O)C2)cc1 (stereo not given in full),i
O=C(NCC(F)(F)F)C1CCN(C(=O)c2ccc(Br)cc2)CC1,i
Cc1ccccc1-c1cc(C(=O)NCCC(N)=O)c2c(c1)N(C)CCO2,32µM*
O=C1CO[C@H]2CN(Cc3ccc4c(c3)OCO4)C[C@H]2N1Cc1ccc(F)cc1,i
COC1CCN(c2cc(-c3ccccn3)nc3c(C)noc23)CC1,i
COc1ccc(CN2CCc3oc(C)c(C(=O)NCc4cccnc4)c3C2)cc1,i
Cc1ccc(Nc2nc(-c3cc4cc(Br)ccc4oc3=O)cs2)cc1,i
CCOc1ccc2c(=O)c(Oc3ccccc3OCC)c(C)oc2c1,i
CCCCNC(=O)c1nn(-c2ccc(C)cc2)c(=O)n(C)c1=O,i
Cc1cc2oc(C(=O)N(Cc3ccc(F)cc3)C3CCS(=O)(=O)C3)cc(=O)c2cc1C (stereo not given),i
CC(C)Cc1cc(C[C@@H]2C[C@H](NC(=O)C(C)(C)C)C2(C)C)no1,i
COc1ccccc1OCCn1c(C)nc2cc(C)c(C)cc21,i
Cc1ccc(CC(=O)N2CCCN(c3cc(-c4ccccc4)[nH]n3)CC2)cc1,28µM*
O=C(c1ccco1)N1CCN(c2nc3ccc(Cl)cc3s2)CC1,i
CCOc1ccc(CC(=O)N[C@@H]2CN(c3ccncn3)C[C@H]2CN(C)C)cc1,i
O=C(NCc1cccc(C(F)(F)F)c1)C1CCN(C(=O)/C=C/c2ccccc2)CC1,i
O=C(Nc1cccnc1)c1cnc2n1CCN(Cc1ccccc1)CC2,i
COc1cc(Nc2ccc3nnc(-c4ccccn4)n3n2)cc(OC)c1OC,i
Cc1cc2c(-c3ccccc3)nc(-c3c(C)noc3C)cc2[nH]1,i
Cc1ccc(NC(=O)C2CCN(c3cc(C(F)(F)F)ncn3)CC2)cc1,25µM*
Cc1cccc(-n2c3nc(=O)[nH]c(=O)c-3cc3ccccc32)c1C,i
COc1ccc(C(=O)N2CCC3(CC2)NCCc2c3[nH]c3ccccc23)c(OC)c1,i
CCC1(CO)CCCN(Cc2ccc3c4c(cccc24)C(=O)OC3)C1 (stereo not given),11µM*
COc1cc(/C=N/OC(=O)c2ccc(C(F)(F)F)cc2)ccc1OCc1ccccc1,i
SMILES,KDM5B inhibitor
CC(C)c1nc(Cn2ncc(N3CCOC(CCN)C3)cc2=O)no1 (stereo not given),i
Cc1ccc(-n2nc(C)c(=O)c(-c3ccccc3)c2NC(=O)c2ccco2)cc1C,i
CNC(=O)CCn1ncc2cc(OCc3ccccc3-c3cc(F)ccc3OC)ccc21,i
COc1nc(-c2ccc(OC)c3ncccc23)ncc1F,32µM*
C[S+](=O)([O-])N1CCn2ncc(C(=O)Nc3ccc(Cl)cc3Cl)c2C1,i
Cc1cc(C)cc(N(C(=O)C23CC4CC(CC(C4)C2)C3)C2C=CS(=O)(=O)C2)c1 (stereo not given),i
O=C(c1ccc(Br)s1)N(Cc1ccc(Br)cc1)C1CC1,i
CNC(=O)NC(=O)COC(=O)c1csc(NCc2ccccc2)n1,i
Cn1cnnc1CC1CCN(C(=O)CCc2nc3ccccc3[nH]c2=O)CC1,25µM*
Clc1ccc(C2CC(c3ccc(Br)cc3)=NO2)cc1 (stereo not given),i
